# Laboratory results from PubChem BioAssay (NCI).
# About 83,000 compounds went through this panel and 20% of them were active in at least one assay; those are over-represented in the sample as a whole.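 48-hour exposure, single concentration, 96-well plates; percent growth endpoint where 0 means no net growth. Active: below 10.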 A number with no mark means an inactive call. Calls of active or inactive are those of the source.
# System: OVCAR-3 ovarian
# Test: NCI-60 one-dose screen, 48 h (100 = growth as untreated, 0 = no growth, -100 = all killed)
# Settings: 10 µM unless noted
row,SMILES,growth
1,CC(C)(C)CC(C)(C)c1ccc(OCCOCC[N+](C)(C)CC(=O)[O-])cc1,113%
2,CN(CSc1ccc(Cl)cc1)c1ccc(CSc2ccc(Cl)cc2)cc1,62.6%
3,COc1ccc(C2(Cl)c3ccccc3N(c3ccccc3)c3ccccc32)cc1,-43.9% (active)
4,CCCCC(=O)OC1CCCCC1C (configuration not stated),107%
5,O=P(O)(c1ccccc1)c1ccccc1I,108%
6,O=c1[nH]c(=S)[nH]c2nc[nH]c12,115%
7,OCC(CO)(CCl)CCl,105%
8,C#CCC(C)(O)/C=C/C1=C(C)CCCC1(C)C (configuration not stated),106%
9,O=c1[nH]ncc(Br)c1Br,-100% (active)
10,Cc1ccc2[nH]cc(-c3nc(-c4cn(C)c5ncccc45)cs3)c2c1,106%
11,CC(=O)OC(C)COc1ccc(-c2ccccc2)cc1 (configuration not stated),107%
12,Fc1ccc2[nH]cc(-c3nc(-c4c[nH]c5ncccc45)cs3)c2c1,44.5%
13,O=C1C(Cl)=C(Nc2ccc(S(=O)(=O)c3ccc(NC4=C(Cl)C(=O)c5ccccc5C4=O)cc3)cc2)C(=O)c2ccccc21,-98.4% (active)
14,Cc1oc(-c2ccccc2Cl)cc1C(=O)Nc1ccc(S(N)(=O)=O)cc1,117%
15,CCC(CC)C(=O)OC(C)COc1ccc(C(C)(C)C)cc1 (configuration not stated),107%
16,CCCCC/C(=C\c1ccccc1)C1OC(C)C(C)O1 (configuration not stated),101%
17,N=C(N)c1ccc(S(N)(=O)=O)cc1,113%
18,O=C1C=C(C(O)c2ccc(O)cc2)C(=O)c2ccccc21 (configuration not stated),96.2%
19,N#C/C(=C\c1ccc(-c2ccc(F)cc2)o1)c1nc(-c2ccco2)cs1,105%
20,Cc1ccc(-c2ccc(/C=C(\C#N)c3nc(-c4ccco4)cs3)o2)cc1,112%

row,SMILES,growth
1,Cn1cc(-c2nc(-c3c[nH]c4ncccc34)cs2)c2cc(Cl)ccc21,69.9%
2,O=C(O)/C(=C/c1ccc(O)cc1)c1ccccc1,103%
3,Cc1ccc2c(c1)c(-c1nc(-c3c[nH]c4ncccc34)cs1)cn2C,139%
4,CCCC1CCCCN1C(=O)OCC(C)C (configuration not stated),112%
5,COc1ccc(OCC(CO)N2CCN(c3ccccc3)CC2)cc1 (configuration not stated),102%
6,N#CC1=C(N)Oc2c(c(N)nn2-c2ccccc2)C1c1ccc(Cl)cc1 (configuration not stated),109%
7,c1ccc2c(-c3nc(-c4c[nH]c5ncccc45)cs3)c[nH]c2c1,102%
8,OCC1OC(n2cnc3c(Cl)ncnc32)CC1O (configuration not stated),115%
9,Cn1cc(-c2nc(-c3c[nH]c4ncccc34)cs2)c2cc(Br)ccc21,118%
10,CC(c1ccccc1)N1C(=O)C(C2SC(=S)N(C(C)c3ccccc3)C2=O)SC1=S (configuration not stated),76.8%
11,Cn1c(=O)c2c(nc(N3CCCC3)n2C)n(C)c1=O,110%
12,Cn1cccc1/C=C1/SC(=S)N(CCc2ccc(O)cc2)C1=O,39.4%
13,CCSc1ncnc2c1ncn2C1OC(CO)C(O)C1O (configuration not stated),23.4%
14,CN(C)CCCCC(C(=O)CBr)(c1ccccc1)c1ccccc1,-44% (active)
15,CCCCCC1CCCCN1C(=O)OCC (configuration not stated),109%
16,O=C(/C=C/c1ccc2ccccc2c1)Nc1ncc(Cc2ccccc2)s1,10%
17,COc1ccc2c(c1)c(-c1nc(-c3c[nH]c4ncccc34)cs1)cn2C,103%
18,Cn1cc(-c2csc(-c3cn(C(=O)OC(C)(C)C)c4ccccc34)n2)c2cccnc21,14.6%
19,CCCCCCCN(CCCCCCC)C(=N)c1ccnc2ccccc12,-41.8% (active)

# System: HS 578T breast
# Test: as above
# Settings: 10 µM unless noted
row,SMILES,growth
1,CC(C)(C)CC(C)(C)c1ccc(OCCOCC[N+](C)(C)CC(=O)[O-])cc1,114%
2,CN(CSc1ccc(Cl)cc1)c1ccc(CSc2ccc(Cl)cc2)cc1,93.3%
3,COc1ccc(C2(Cl)c3ccccc3N(c3ccccc3)c3ccccc32)cc1,-12.9% (active)
4,CCCCC(=O)OC1CCCCC1C (configuration not stated),97.6%
5,O=P(O)(c1ccccc1)c1ccccc1I,97%
6,OCC(CO)(CCl)CCl,105%
7,C#CCC(C)(O)/C=C/C1=C(C)CCCC1(C)C (configuration not stated),108%
8,Cc1ccc2[nH]cc(-c3nc(-c4cn(C)c5ncccc45)cs3)c2c1,99%
9,CC(=O)OC(C)COc1ccc(-c2ccccc2)cc1 (configuration not stated),103%
10,Fc1ccc2[nH]cc(-c3nc(-c4c[nH]c5ncccc45)cs3)c2c1,31.4%
11,Cc1oc(-c2ccccc2Cl)cc1C(=O)Nc1ccc(S(N)(=O)=O)cc1,101%
12,CCC(CC)C(=O)OC(C)COc1ccc(C(C)(C)C)cc1 (configuration not stated),110%
13,CCCCC/C(=C\c1ccccc1)C1OC(C)C(C)O1 (configuration not stated),110%
14,O=C1C=C(C(O)c2ccc(O)cc2)C(=O)c2ccccc21 (configuration not stated),120%
15,N#C/C(=C\c1ccc(-c2ccc(F)cc2)o1)c1nc(-c2ccco2)cs1,109%
16,Cc1ccc(-c2ccc(/C=C(\C#N)c3nc(-c4ccco4)cs3)o2)cc1,107%
17,Cn1cc(-c2nc(-c3c[nH]c4ncccc34)cs2)c2cc(Cl)ccc21,61.6%

row,SMILES,growth
1,Cc1ccc2c(c1)c(-c1nc(-c3c[nH]c4ncccc34)cs1)cn2C,109%
2,CCCC1CCCCN1C(=O)OCC(C)C (configuration not stated),102%
3,COc1ccc(OCC(CO)N2CCN(c3ccccc3)CC2)cc1 (configuration not stated),96.6%
4,N#CC1=C(N)Oc2c(c(N)nn2-c2ccccc2)C1c1ccc(Cl)cc1 (configuration not stated),97%
5,c1ccc2c(-c3nc(-c4c[nH]c5ncccc45)cs3)c[nH]c2c1,110%
6,OCC1OC(n2cnc3c(Cl)ncnc32)CC1O (configuration not stated),108%
7,Cn1cc(-c2nc(-c3c[nH]c4ncccc34)cs2)c2cc(Br)ccc21,98%
8,CC(c1ccccc1)N1C(=O)C(C2SC(=S)N(C(C)c3ccccc3)C2=O)SC1=S (configuration not stated),96%
9,Cn1c(=O)c2c(nc(N3CCCC3)n2C)n(C)c1=O,105%
10,Cn1cccc1/C=C1/SC(=S)N(CCc2ccc(O)cc2)C1=O,67.7%
11,CN(C)CCCCC(C(=O)CBr)(c1ccccc1)c1ccccc1,24.2%
12,CCCCCC1CCCCN1C(=O)OCC (configuration not stated),110%
13,O=C(/C=C/c1ccc2ccccc2c1)Nc1ncc(Cc2ccccc2)s1,29.2%
14,COc1ccc2c(c1)c(-c1nc(-c3c[nH]c4ncccc34)cs1)cn2C,77.2%
15,Cn1cc(-c2csc(-c3cn(C(=O)OC(C)(C)C)c4ccccc34)n2)c2cccnc21,73.1%
16,CCCCCCCN(CCCCCCC)C(=N)c1ccnc2ccccc12,-43.6% (active)
